Test results as given in publication PMC3218832.

Tests used:
Assay in all cases: protein binding microarray; high values mean tight binding
Conditions in all cases: dsDNA, one strand shown
RELARELA (p65 homodimer) = RELARELA (p65 homodimer) (Homo sapiens, UniProt Q04206 1-307)
p50p50 homodimer = p50p50 homodimer (Homo sapiens, UniProt P19838 7-356)
p52p52 homodimer = molecular target: T1, p52p52 homodimer (Homo sapiens, UniProt Q00653 4-332)
T1 sequence: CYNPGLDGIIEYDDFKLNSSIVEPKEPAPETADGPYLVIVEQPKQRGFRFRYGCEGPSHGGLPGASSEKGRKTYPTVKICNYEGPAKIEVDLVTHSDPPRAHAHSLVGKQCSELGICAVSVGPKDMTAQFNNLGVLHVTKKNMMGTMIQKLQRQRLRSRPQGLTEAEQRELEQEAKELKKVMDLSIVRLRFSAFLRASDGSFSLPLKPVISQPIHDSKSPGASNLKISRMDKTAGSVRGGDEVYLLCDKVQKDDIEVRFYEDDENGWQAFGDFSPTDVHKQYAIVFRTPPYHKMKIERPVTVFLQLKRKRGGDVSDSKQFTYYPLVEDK

[1] = molecular target: RELA (p65) subunit of heterodimer;p50 subunit (Homo sapiens;Homo sapiens, UniProt Q04206;P19838 1-307;7-356)
Chain of RELA (p65) subunit of heterodimer;p50 subunit (Q04206 1-307, chain 1 of 2): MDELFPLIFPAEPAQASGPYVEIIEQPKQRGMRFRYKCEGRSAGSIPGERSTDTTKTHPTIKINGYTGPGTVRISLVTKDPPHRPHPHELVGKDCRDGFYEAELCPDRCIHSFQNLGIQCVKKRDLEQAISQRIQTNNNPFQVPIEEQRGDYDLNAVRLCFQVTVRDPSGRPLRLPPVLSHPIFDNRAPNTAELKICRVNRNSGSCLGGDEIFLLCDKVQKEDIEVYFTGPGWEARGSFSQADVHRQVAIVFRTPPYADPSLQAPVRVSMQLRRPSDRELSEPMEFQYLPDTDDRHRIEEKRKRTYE
Chain of RELA (p65) subunit of heterodimer;p50 subunit (P19838 7-356, chain 2 of 2): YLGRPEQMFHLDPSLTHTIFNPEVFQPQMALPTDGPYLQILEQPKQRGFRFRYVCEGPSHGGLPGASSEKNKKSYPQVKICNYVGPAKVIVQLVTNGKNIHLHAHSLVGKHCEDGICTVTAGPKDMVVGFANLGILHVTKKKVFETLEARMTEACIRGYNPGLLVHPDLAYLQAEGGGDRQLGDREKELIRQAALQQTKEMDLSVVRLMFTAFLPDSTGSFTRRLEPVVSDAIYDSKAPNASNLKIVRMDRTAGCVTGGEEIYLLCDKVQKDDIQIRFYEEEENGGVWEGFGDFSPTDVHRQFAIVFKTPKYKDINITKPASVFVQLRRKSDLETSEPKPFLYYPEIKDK

[2] = molecular target: RELA (p65) subunit of heterodimer;p52 subunit (Homo sapiens;Homo sapiens, UniProt Q04206;Q00653 1-307;4-332)
RELB subunit;p50 subunit = RELB subunit;p50 subunit (Homo sapiens;Homo sapiens, UniProt Q01201;P19838 120-401;7-356)
RELB subunit;p52 subunit = molecular target: T2, RELB subunit;p52 subunit (Homo sapiens;Homo sapiens, UniProt Q01201;Q00653 120-401;4-332)
T2 sequence 1: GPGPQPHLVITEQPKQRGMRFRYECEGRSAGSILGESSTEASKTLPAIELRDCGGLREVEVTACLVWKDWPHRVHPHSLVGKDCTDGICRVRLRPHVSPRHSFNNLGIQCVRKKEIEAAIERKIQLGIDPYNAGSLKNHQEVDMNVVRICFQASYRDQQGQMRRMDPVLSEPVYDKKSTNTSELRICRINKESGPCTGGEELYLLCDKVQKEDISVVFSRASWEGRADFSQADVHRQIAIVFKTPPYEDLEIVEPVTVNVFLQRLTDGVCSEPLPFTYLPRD
T2 sequence 2: T1 sequence

[3] = molecular target: C-Rel subunit;p50 subunit (Homo sapiens;Homo sapiens, UniProt Q04864;P19838 1-285;7-356)
[4] = molecular target: T3, C-Rel subunit;p52 subunit (Homo sapiens;Homo sapiens, UniProt Q04864;Q00653 1-285;4-332)
T3 sequence 1: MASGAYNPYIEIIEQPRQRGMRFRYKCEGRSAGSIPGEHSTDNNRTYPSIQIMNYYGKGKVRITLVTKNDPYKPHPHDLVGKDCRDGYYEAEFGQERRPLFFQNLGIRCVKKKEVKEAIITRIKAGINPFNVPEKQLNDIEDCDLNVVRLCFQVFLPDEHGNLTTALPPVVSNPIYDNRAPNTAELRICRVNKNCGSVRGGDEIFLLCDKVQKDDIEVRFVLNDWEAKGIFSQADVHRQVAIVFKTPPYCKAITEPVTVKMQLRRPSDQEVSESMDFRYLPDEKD
T3 sequence 2: T1 sequence

Chain of RELARELA (p65 homodimer) (Q04206 1-307): as the sequence (Q04206 1-307, chain 1 of 2) above
Chain of p50p50 homodimer (P19838 7-356): as the sequence (P19838 7-356, chain 2 of 2) above

Sequence	binding signal (RELARELA (p65 homodimer))	binding signal (p50p50 homodimer)	binding signal (p52p52 homodimer)	binding signal [1]	binding signal [2]	binding signal (RELB subunit;p50 subunit)	binding signal (RELB subunit;p52 subunit)	binding signal [3]	binding signal [4]
GGGGGCGCCCT	0.992 z-score	0.922 z-score	1.68 z-score	1.43 z-score	1.58 z-score	1.12 z-score	1.33 z-score	0.776 z-score	1.34 z-score
AAAAAGCCCCC	1.22 z-score	1.3 z-score	2.26 z-score	1.98 z-score	2.06 z-score	2.17 z-score	2.06 z-score	1.43 z-score	2.22 z-score
CGAGTTCTCCC	0.00528 z-score	0.1 z-score	-0.0592 z-score	0.0957 z-score	-0.132 z-score	0.367 z-score	0.182 z-score	-0.0444 z-score	-0.16 z-score
AAGTAAGTCCC	0.51 z-score	1.02 z-score	0.587 z-score	0.837 z-score	0.459 z-score	1.1 z-score	0.647 z-score	0.768 z-score	0.419 z-score
CAAATGGTCCT	-0.0232 z-score	-1.33 z-score	-0.481 z-score	-1.22 z-score	-0.808 z-score	-0.726 z-score	-0.534 z-score	-1.3 z-score	-0.727 z-score
GGGGACACCCC	0.873 z-score	0.656 z-score	2.83 z-score	1.56 z-score	2.26 z-score	1.68 z-score	2.1 z-score	1.26 z-score	2.35 z-score
CAAGATTCCCT	0.527 z-score	1.13 z-score	0.975 z-score	0.96 z-score	0.948 z-score	1.02 z-score	1.01 z-score	1.06 z-score	0.715 z-score
GGATGGCTCCT	-0.414 z-score	-1.51 z-score	-0.721 z-score	-1.07 z-score	-1.08 z-score	-1.19 z-score	-1.05 z-score	-1.64 z-score	-0.938 z-score
AGGAATATCCC	1.97 z-score	0.155 z-score	0.511 z-score	0.866 z-score	0.83 z-score	0.0984 z-score	0.231 z-score	0.402 z-score	0.834 z-score
GAAGTTTCCCC	2.24 z-score	1.35 z-score	2 z-score	2.3 z-score	1.99 z-score	2.19 z-score	2.19 z-score	1.89 z-score	1.71 z-score
CAATGTGTCCT	0.249 z-score	-1.04 z-score	-0.284 z-score	-0.926 z-score	-0.828 z-score	-0.731 z-score	-0.475 z-score	-0.887 z-score	-0.764 z-score
GAAGAGCCCCT	-0.596 z-score	1 z-score	0.626 z-score	0.604 z-score	0.773 z-score	0.554 z-score	0.833 z-score	0.202 z-score	0.429 z-score
CGATACCTCCC	-0.139 z-score	-0.527 z-score	-0.392 z-score	-0.477 z-score	-0.641 z-score	-0.466 z-score	-0.506 z-score	-0.897 z-score	-0.543 z-score
AAAATCTTCCC	1.32 z-score	0.807 z-score	0.256 z-score	0.764 z-score	0.419 z-score	0.54 z-score	0.162 z-score	1.06 z-score	0.488 z-score
CGAAGGACCCT	-1.31 z-score	-1.42 z-score	-0.622 z-score	-0.948 z-score	-0.812 z-score	-0.928 z-score	-0.721 z-score	-1.47 z-score	-0.87 z-score
